tim23-1 inh: growth inhibitors of tim23-1 mutant yeast, primary screen, luminescence, uHTS | AID 463212, 2010 | 330,000 tested, 1.3% active | S. cerevisiae tim23-1 growth, BacTiter-Glo luminescence, 24 h | inhibition, % at 20 µM;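 active = growth inhibition of the mutant yeast at or above 50%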;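 note: temperature-sensitive mutant grown at 25 °C; plate controls were DMSO-treated mutant yeast for no effect and medium wells lacking yeast for full effect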
PfHsp90 set2: growth inhibition of PfHsp90-expressing yeast, primary screen, antimalarial PfHsp90 inhibitor project, S. cerevisiae, BacTiter-Glo luminescence, single point, set 2; BacTiter-Glo ATP, 48 h; yeast lacking PDR1 and PDR3 efflux regulators; 310,000 tested, 0.32% active; AID 504621, 2011; inhibition, % at 9.4 µM;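 active = every replicate shows inhibition above about 80%, whatever the replicate mean, limit read from the data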;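 note: 0% = DMSO neutral controls and 100% = 20 µM radicicol positive controls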
tim10-1 inh: growth inhibitors of tim10-1 mutant yeast, primary screen, luminescence, uHTS; S. cerevisiae tim10-1 ts strain growth, BacTiter-Glo, 24 h; inhibition, % at 20 µM; 330,000 tested, 2.2% active;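 active = inhibition of at least 40%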;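 note: mutant grown at 25 °C; 0% = DMSO wells with yeast and 100% = wells holding no yeast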
V-ATPase pHluor: regulators of yeast V-ATPase proton pumping, primary screen, pHLuorin cytosolic pH fluorescence | S. cerevisiae | response, % at 10 µM | 350,000 tested, 0.37% active; in the data active = response mostly above about 7.3%, no sharp cut-off; inactive = mostly below about 5.4%; note: actives read high
TIM10 inh: growth inhibitors of isogenic TIM10 control yeast, primary screen, counter-screen for tim10-1 yeast inhibitor project, luminescence, uHTS; 330,000 tested, 1.4% active; S. cerevisiae TIM10 strain growth, BacTiter-Glo luminescence, 24 h; inhibition, % at 10 µM; AID 463195, 2010;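 active = inhibition of 40% or more at the single tested concentration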;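 note: wild-type TIM10 isogenic control strain grown at permissive 25 °C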
tim23-1 confirm: tim23-1 mutant yeast growth inhibitors, confirmation, luminescence, single concentration | shares compounds with tim23-1 inh | S. cerevisiae tim23-1 growth, BacTiter-Glo luminescence, 24 h | inhibition, % at 20 µM | 4,400 tested, 83% active;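 active = inhibition above about 39% in either of two replicate wells at 20 µM, limit read from the data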;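 note: temperature-sensitive tim23-1 mutant grown at 25 °C; 0% = DMSO wells with yeast and 100% = medium wells without yeast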
VATPase regulator: yeast V-ATPase proton pumping modulators, confirmation, S. cerevisiae, pH-sensitive GFP, second cherry-pick. S. cerevisiae pHLuorin cytosolic pH, V-ATPase proton transport. AID 602197, 2012. 980 tested, 2% active. response, % at 10 µM. shares compounds with V-ATPase pHluor; in the data active = response above about 24%;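 note: plate controls were vehicle wells for no effect and positive control wells for full effect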
* = called active by the depositor; . = no result shown; ! = not confirmed by another sample. Compounds with a hit are over-represented: about 3.7% of the library has one in this group of screens.

SMILES	tim23-1 inh	PfHsp90 set2	tim10-1 inh	V-ATPase pHluor	TIM10 inh	VATPase regulator	others
CC(C)C/C(=N/O)c1cn(C)c2ccccc12	8	41	-20	1	-6	.
CCOc1ccc2oc(C(=O)NN3C(C)CCCC3C)c(C)c2c1 (centres undefined)	-16	2	-2	3	10	.
CCN(CC)c1ccc(N=Cc2c(O)n(Cc3ccccc3)c(=O)[nH]c2=O)cc1	-1	0	12	46*!	-9	-41
CC/C(=C(\c1ccccc1)c1ccc(OCCN(C)C)cc1)c1ccccc1	43	-9	33	-3	29	.	tim23-1 confirm=34
Cc1ccc(C2(O)CCN3CCCCC32)cc1 (centres undefined)	1	-18	6	12*	-6	0
O=C(Nc1ccccc1)c1c(O)[nH]c(=O)[nH]c1=O	14	12	5	0	0	.
Cc1cc(N=Nc2ccccc2C)ccc1N	64*	-5	22	-2	22	.	tim23-1 confirm=0
COc1c(C)cc(C(=O)C2CCCN(Cc3cccc(C)n3)C2)cc1C (centres undefined)	6	-11	29	9.2*	6	-6
Cc1oc(-c2ccccc2)nc1CN1C(=O)C(C)N=C(c2ccccc2F)c2cc(Cl)ccc21 (centres undefined)	52*	8	39	0	20	.	tim23-1 confirm=57*
COCCNCCOc1ccc(C(C)(C)c2ccccc2)cc1	1	3	1	12*	17	-2
O=C(NCC1=C(c2ccc3ccccc3c2)C[C@@H]2CC[C@H]1N2Cc1ccco1)c1nccs1	.	.	.	4	.	.
CCCc1nc2ccccc2c(=O)n1-c1cccc(OC)c1	83*	16	9	-4	0	.	tim23-1 confirm=21
CN1C(=O)C(=Cc2ccccc2OS(=O)(=O)c2ccccc2)C(=O)N(C)C1=O	77*	4	25	7	35	.	tim23-1 confirm=73*
CC1(C)C(=O)CC[C@@]2(C)C1=CCC1C2CC[C@]2(C)C(=O)CCC12 (some centres undefined)	26	-12	-9	1	-20	.
Cc1ccc(-c2nc3ccccc3c(=O)n2-c2ccncc2)cc1	33	18	18	-3	20	.
COc1cc2c(c(OC)c1OC)-c1ccc(OC)c(=O)cc1C(N)CC2 (centres undefined)	.	-32	.	1	.	.
CC(C)(C#CC(=O)O)OOC(c1ccccc1)(c1ccccc1)c1ccccc1	25	-62	37	2	23	.
CC(C)N(Cc1ccco1)/N=C/c1c(O)n(Cc2ccccc2)c(=O)[nH]c1=O	13	9	11	0	5	.
Cc1ccc(-n2c(O)c(/C=C/C=Nc3ccccc3)c(=O)[nH]c2=O)cc1	7	1	12	85*	7	-16
CC12CCC(=O)C=C1CCC1C2CCC2(C)C1CCC2(O)CC#N (centres undefined)	.	-8	.	12*	.	3
Cc1cc(C(=O)C[N+]23CCN(CC2)CC3)c(C)n1-c1ccc(Br)cc1	10	0	2	9.2*	12	0
CCCNS(=O)(=O)c1ccc(OCC(=O)N2CCN(Cc3ccc4c(c3)OCO4)CC2)c(C)c1	21	3	32	-2	10	.
CC(=O)Nc1cc(C(=O)N2CCC3(CC2)OCCO3)ccc1S(=O)(=O)c1ccc(Cl)cc1	0	.	14	8.8*	1	7
[N-]=[N+]=NCCN1CCC(O)CCC1=O (centres undefined)	-12	-3	4	26*	-9	-1
CCOc1cccc(N2C(=O)/C(=C/c3ccco3)C(=O)NC2=S)c1	9	3	-4	1	-5	.
SMILES	tim23-1 inh	PfHsp90 set2	tim10-1 inh	V-ATPase pHluor	TIM10 inh	VATPase regulator	others
CCN(CC)c1ccc(N=Cc2c(O)n(-c3ccccc3C)c(=O)[nH]c2=O)cc1	-4	-14	10	-6	-2	.
CN1C(=O)C(=Cc2ccccc2OCc2ccccc2Cl)C(=O)N(C)C1=O	34	9	12	3	36	.
O=C(Nc1ccccc1)c1c(O)[nH]c(=S)[nH]c1=O	12	-13	-21	13*	1	-1
COC(=O)C1=C(c2cc3ccccc3s2)C[C@@H]2CC[C@H]1N2C(=O)NCCNC(C)=O	-7	4	-20	6	2	.
COc1ccc(-n2c(/C=C/c3ccc4c(c3)OCO4)nc3ccccc3c2=O)cc1	50*	-13	26	-2	17	.	tim23-1 confirm=45*
CC(O)C1C=CC=CC(=O)OC2CC3OC4C5OC5(C)CCC4(COC(=O)C4OC4(C)C(O)CO1)C2(C)C31CO1 (centres undefined)	.	-4	.	0	.	.
COc1ccc(CN(CCc2c[nH]c3ccccc23)Cc2ccc(OC)cc2)cc1	.	32	.	4	.	.
Cc1[nH]c2ccc(OC(F)(F)F)cc2c1CCNCc1ccc(Cl)cc1	66*	6	28	2	35	.	tim23-1 confirm=16

High-throughput results deposited in PubChem by several laboratories.
